# Over roughly 2,900 compounds, “IRF Lucia reporter activity, fold change vs agonist alone” has its median near 0.9; the highest 2% begin near 2.8. What follows is part of a selection rich in the highest values, with near analogues and random picks from the rest.
# Key:
# RAW-Dual [1] = assay: IRF Lucia reporter activity, fold change vs agonist alone; higher = enhanced IRF activity; conditions: library stock concentration (final ~1000-fold dilution): 10 mM, agonist: MPLA (TLR4) […]
# Procedure, shortened: (§1)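 After 50 nL of library stock was delivered by pin tool to RAW-Dual macrophages (50,000 cells/well, DMEM, 384-well plates), a PRR agonist was added 1 h later and the plates were kept at 37 °C, 5% CO2. Twenty hours later, IRF was read from supernatant by QuantiLuc luminescence and NF-κB by QuantiBlue absorbance at 620 nm. Reporter activity is stated as fold change over agonist-alone wells. Wells with IncuCyte confluency under 70% of agonist controls in both mask sets were counted as cytotoxic.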
# RAW-Dual [2] = assay: IRF Lucia reporter activity, fold change vs agonist alone; cytotoxicity flag (confluency mask): not cytotoxic; higher = enhanced IRF activity
# Procedure, shortened: as §1
# RAW-Dual [3] = assay: IRF Lucia reporter activity, fold change vs agonist alone; cytotoxicity flag (confluency mask): cytotoxic (confluency <70% of control); higher = enhanced IRF activity
# Procedure, shortened: as §1
# [4] = cytotoxicity flag (confluency mask): not cytotoxic
# [5] = agonist: 3'3'-cGAMP (STING) 10 ug/mL
# [6] = cytotoxicity flag (confluency mask): cytotoxic (confluency <70% of control)
smiles,measurement,setting,value
CCOC(=O)c1ccc(NC2CCCCC2)c(N)c1,IRF Lucia reporter activity,RAW-Dual [1]; [4],1.83
CCn1cc(C(=O)O)c(=O)c2c(N)c(F)c(NC3CCCCC3)cc21 (library stock concentration (final ~1000-fold dilution): 10 mM),IRF Lucia reporter activity,RAW-Dual [2]; [5],0.545
same,IRF Lucia reporter activity,RAW-Dual [2]; agonist: LPS (TLR4) 0.1 ug/mL,0.223
CCOC(=O)c1ccc(N)cc1.Cl (library stock concentration (final ~1000-fold dilution): 10 mM),IRF Lucia reporter activity,RAW-Dual [2]; [5],0.942
same,IRF Lucia reporter activity,RAW-Dual [2]; agonist: LPS (TLR4) 0.1 ug/mL,1.15
CCOC(=O)c1ccc(NC2CCCCC2)c(N)c1 (library stock concentration (final ~1000-fold dilution): 10 mM),IRF Lucia reporter activity,RAW-Dual [2]; [5],1.04
same,IRF Lucia reporter activity,RAW-Dual [2]; agonist: LPS (TLR4) 0.1 ug/mL,4.71
CCOC(=O)c1ccc(N)cc1.Cl,IRF Lucia reporter activity,RAW-Dual [1]; [4],1.01
NC(=O)C1CCC2CN1C(=O)N2OS(=O)(=O)O (stereo unspecified) (library stock concentration (final ~1000-fold dilution): 10 mM),IRF Lucia reporter activity,RAW-Dual [2]; [5],1.1
same,IRF Lucia reporter activity,RAW-Dual [2]; agonist: LPS (TLR4) 0.1 ug/mL,1.21
NC(=O)C1CCC2CN1C(=O)N2OS(=O)(=O)O (stereo unspecified),IRF Lucia reporter activity,RAW-Dual [1]; [4],1.13
Oc1cc(CNC(=S)/C=C/c2cc(O)c(O)c(Br)c2)cc(O)c1O (library stock concentration (final ~1000-fold dilution): 10 mM),IRF Lucia reporter activity,RAW-Dual [2]; [5],0.312
same,IRF Lucia reporter activity,RAW-Dual [2]; agonist: LPS (TLR4) 0.1 ug/mL,4.35
O=C1CCC(N2Cc3c(OCc4ccc(CN5CCOCC5)cc4)cccc3C2=O)C(=O)N1 (stereo unspecified) (library stock concentration (final ~1000-fold dilution): 10 mM),IRF Lucia reporter activity,RAW-Dual [2]; [5],1.05
same,IRF Lucia reporter activity,RAW-Dual [2]; agonist: LPS (TLR4) 0.1 ug/mL,1.02
COc1cc(O)c(C(=O)Nc2nc(C(=O)NCCN(C(C)C)C(C)C)cs2)cc1OC.Cl.O.O.O,IRF Lucia reporter activity,RAW-Dual [1]; [4],1.03
COc1cc(O)c(C(=O)Nc2nc(C(=O)NCCN(C(C)C)C(C)C)cs2)cc1OC.Cl.O.O.O (library stock concentration (final ~1000-fold dilution): 10 mM),IRF Lucia reporter activity,RAW-Dual [2]; [5],0.967
same,IRF Lucia reporter activity,RAW-Dual [2]; agonist: LPS (TLR4) 0.1 ug/mL,0.665
COc1cc2nccc(Oc3ccc(NC(=O)Nc4ccc(F)cc4F)c(F)c3)c2cc1OC,IRF Lucia reporter activity,RAW-Dual [1]; [6],1.23
COc1cc2nccc(Oc3ccc(NC(=O)Nc4ccc(F)cc4F)c(F)c3)c2cc1OC (library stock concentration (final ~1000-fold dilution): 10 mM),IRF Lucia reporter activity,RAW-Dual [3]; [5],1.02
same,IRF Lucia reporter activity,RAW-Dual [3]; agonist: LPS (TLR4) 0.1 ug/mL,0.826
COc1ncc(-c2ccc3nccc(-c4ccnnc4)c3c2)cc1NS(=O)(=O)c1ccc(F)cc1F (library stock concentration (final ~1000-fold dilution): 10 mM),IRF Lucia reporter activity,RAW-Dual [2]; [5],1.09
same,IRF Lucia reporter activity,RAW-Dual [2]; agonist: LPS (TLR4) 0.1 ug/mL,3.52
COc1ncc(-c2ccc3nccc(-c4ccnnc4)c3c2)cc1NS(=O)(=O)c1ccc(F)cc1F,IRF Lucia reporter activity,RAW-Dual [1]; [4],1.11
CCCS(=O)(=O)Nc1ccc(F)c(C(=O)c2c[nH]c3ncc(-c4ccc(Cl)cc4)cc23)c1F,IRF Lucia reporter activity,RAW-Dual [1]; [4],0.473
CCCS(=O)(=O)Nc1ccc(F)c(C(=O)c2c[nH]c3ncc(-c4ccc(Cl)cc4)cc23)c1F (library stock concentration (final ~1000-fold dilution): 10 mM),IRF Lucia reporter activity,RAW-Dual [2]; [5],0.195
same,IRF Lucia reporter activity,RAW-Dual [2]; agonist: LPS (TLR4) 0.1 ug/mL,0.356
Cc1nc(Nc2ncc(C(=O)Nc3c(C)cccc3Cl)s2)cc(N2CCN(CCO)CC2)n1.Cl,IRF Lucia reporter activity,RAW-Dual [1]; [4],0.77
Cc1nc(Nc2ncc(C(=O)Nc3c(C)cccc3Cl)s2)cc(N2CCN(CCO)CC2)n1.Cl (library stock concentration (final ~1000-fold dilution): 10 mM),IRF Lucia reporter activity,RAW-Dual [2]; [5],0.0778
same,IRF Lucia reporter activity,RAW-Dual [2]; agonist: LPS (TLR4) 0.1 ug/mL,1.07
C=C1CCN(C(C)C(O)(Cn2cncn2)c2ccc(F)cc2F)CC1 (stereo unspecified),IRF Lucia reporter activity,RAW-Dual [1]; [6],2.14
C=C1CCN(C(C)C(O)(Cn2cncn2)c2ccc(F)cc2F)CC1 (stereo unspecified) (library stock concentration (final ~1000-fold dilution): 10 mM),IRF Lucia reporter activity,RAW-Dual [3]; [5],1.25
same,IRF Lucia reporter activity,RAW-Dual [3]; agonist: LPS (TLR4) 0.1 ug/mL,2.38
CC(C)(C)NC(=O)c1cncn1C1CCN(c2ccc(-c3nnc(C(F)(F)F)o3)cn2)CC1 (library stock concentration (final ~1000-fold dilution): 10 mM),IRF Lucia reporter activity,RAW-Dual [2]; [5],1.33
same,IRF Lucia reporter activity,RAW-Dual [2]; agonist: LPS (TLR4) 0.1 ug/mL,3.77
CC(C)CC(NC(=O)CNC(=O)c1cc(Cl)ccc1Cl)B(O)O (stereo unspecified),IRF Lucia reporter activity,RAW-Dual [1]; [4],1.08
CC(C)CC(NC(=O)CNC(=O)c1cc(Cl)ccc1Cl)B(O)O (stereo unspecified) (library stock concentration (final ~1000-fold dilution): 10 mM),IRF Lucia reporter activity,RAW-Dual [2]; [5],1
same,IRF Lucia reporter activity,RAW-Dual [2]; agonist: LPS (TLR4) 0.1 ug/mL,1.16
COc1ccc2c(OC3CC4C(=O)NC5(C(=O)NS(=O)(=O)C6CC6)CC5/C=C\CCCCN(C)C(=O)C4C3)cc(-c3nc(C(C)C)cs3)nc2c1C (stereo unspecified),IRF Lucia reporter activity,RAW-Dual [1]; [4],1.05
COc1ccc2c(OC3CC4C(=O)NC5(C(=O)NS(=O)(=O)C6CC6)CC5/C=C\CCCCN(C)C(=O)C4C3)cc(-c3nc(C(C)C)cs3)nc2c1C (stereo unspecified) (library stock concentration (final ~1000-fold dilution): 10 mM),IRF Lucia reporter activity,RAW-Dual [2]; [5],1.04
same,IRF Lucia reporter activity,RAW-Dual [2]; agonist: LPS (TLR4) 0.1 ug/mL,1.18

# Source: the supplement of paper PMC10037445
